DT40 TDP1 CPT – growth inhibition of DT40 Tdp1-/-;hTDP1 cells with camptothecin (screen for TDP1 inhibitors). chicken DT40 Tdp1-/-;hTDP1 cells + 20 nM CPT, ATP luminescence, 48 h. Potency, µM (highest dose often 46.2 µM), for inactives: at the top dose activity change, negative = growth inhibition, hits mostly inhibitors. 420,000 compounds, 12% hits. AID 686979; note: potency is the fitted concentration of half-maximal effect; nearly all actives have a fitted effect of over 55% in size
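Cell growth measured by CellTiter-Glo luminescence after a minimum 48 h, 37 C compound exposure with 20 nM CPT in Tdp1-knockout DT40 cells stably expressing hTDP1, seeded 400/well; qHTS titration format.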
TDP1 cell noCPT – qHTS for Inhibitors of human tyrosyl-DNA phosphodiesterase 1 (TDP1): qHTS in cells in absence of CPT | DT40 Tdp1-/- hTDP1 cells, no CPT, ATP luminescence, 48 h | Potency, µM (doses to about 46.2 µM), for the others: at the top dose activity change, negative = growth inhibition, actives largely listed as inhibitors | 420,000 compounds, 15% hits | AID 686978, 2013; note: potency is the fitted concentration of half-maximal effect; nearly all actives have a fitted effect of over 55% in size
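No-CPT arm: Tdp1-/-;hTDP1 DT40 cells (400/well) plus compounds, incubated ≥48 hr at 37 °C. Readout CellTiter-Glo luminescence.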
IL-1B inflam inh – inhibitors of inflammasome signaling (IL-1 beta secretion); activity change, % at 57.5 µM; 360,000 compounds, 4.7% hits; AID 743279; THP-1 LPS/ATP IL-1B secretion, AlphaLISA, 16 h; hits give low values; in the data active = activity change below about -50%; inconclusive = mostly about -30% to -49%
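THP-1 cells pretreated 1 hr with compounds (up to 57.5 uM final), then stimulated with LPS (250 ng/mL final) plus ATP (1.25 mM final); secreted IL-1B measured by AlphaLISA after 16 hr, decreased signal indicating inhibition.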
HT1080NT lethal – kills 2HG-producing HT-1080-NT fibrosarcoma cells; HT-1080-NT fibrosarcoma viability, CellTiter-Glo ATP luminescence, 48 h; Potency, µM (series often up to 46.1 µM), for the others: top-dose activity, negative = less viability, hits mostly cytotoxic; 360,000 compounds, 1.6% hits;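 note: NT is the 2HG producing partner of a matched IDH1 knockdown line; potency is the fitted concentration of half-maximal effect; 0% = DMSO-treated cells and -100% = media-only wells without cells; nearly all actives have a fitted effect of over 55% in size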
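Luminescent CellTiter-Glo readout after 48 hours of compound exposure at 37 degrees C defined viability of HT-1080-NT cells. Activity was normalized to DMSO wells and cell-free media wells; concentration-response curves were fitted and assigned curve classes.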
HT1080 IDH1KD tx – HT-1080 IDH1 knockdown cell toxicity (counter line) | Potency, µM (highest dose often 46.1 µM), for the others: top-dose activity, negative = toxicity, usual class: cytotoxic | HT-1080 IDH1 knockdown viability, ATP luminescence, 48 h | 360,000 compounds, 2% hits | AID 686971;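 note: potency is the fitted concentration of half-maximal effect; 0% = DMSO wells and -100% = cell-free medium wells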
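After a 2 h attachment period, IDH1KD HT-1080 cells took pin-transferred compound for 48 h at 37 °C; ATP-based luminescence after 10 min room-temperature reagent incubation reported viability.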
* marks the source's active call; other numbers are inactive results; ? = inconclusive; nt = not tested or not shown; ! = not confirmed by another sample; [ ] = dose if it differs, or a comment. Most compounds without a hit are left out; they make up all but 19% or so of the library. Unless noted, calls come from the whole dose curve; as a rule, active = well fitted curve in the direction sought with a large enough effect; inconclusive = small, poorly fitted or top-dose-only effect, or another doubt; inactive = no such curve, though single readings can be large; an effect the other way counts as inactive or inconclusive. Unless noted, % is set by controls: 0 for no effect and ±100 for the full control effect.

SMILES | DT40 TDP1 CPT | TDP1 cell noCPT | IL-1B inflam inh | HT1080NT lethal | HT1080 IDH1KD tx
Cc1cccc(OCCNc2ccc([N+](=O)[O-])cn2)c1 | -21.0% | ? | 30.4 | -4.5% | -13.9%
CC1CCN(C(=O)CCC(=O)Nc2ccc([N+](=O)[O-])cc2)CC1 | -2.8% | -11.9% | 6.1 | -19.8% | ?
CC1=C(/C=C/C(C)=C/C=C/C(C)=C/C=C/C=C(C)/C=C/C=C(C)/C=C/C2=C(C)C[C@@H](O)CC2(C)C)C(C)(C)C[C@H](O)C1 | 15µM* | 15µM* | nt | nt | nt
CCc1ccc(-c2nc(CN3CCC(C(=O)NCCc4ccc(C)cc4)CC3)c(C)o2)cc1 | -9.6% | ? | nt | nt | nt
O=C(Cc1ccc(Cl)cc1Cl)Nc1ccncc1Cl | 5.17µM* | 1.84µM* | -25.5 | -9.2% | -10.7%
CCN1CCCC1CN(Cc1cc2ccc(C)cc2[nH]c1=O)C(=S)Nc1cccc(OC)c1 (stereo not drawn) | ? | 29.1µM* | -77.0* | ? | 18.4µM*
COc1ccc(/C(C)=N/Nc2nccnc2Cl)cc1 | -16.0% | -9.5% | -51.6* | -27.9% | ?
COc1ccc(CCNC(=O)c2ccnc(C(C)(C)C)c2)cc1OC | 4.0% | ? | 17.2 | -5.6% | 0.7%
Cn1c(CCN2CCN(c3ccccn3)CC2)nc2cc(NC(=O)COc3ccccc3)ccc21 | ? | 25.9µM* | -13.6 | -18.2% | -3.3%
CCOc1ccc(CN(C(=O)c2cc(=O)c3cc(Cl)ccc3o2)C2CCS(=O)(=O)C2)cc1 (stereo not drawn) | -0.7% | ? | nt | nt | nt
CCC[N+](CC#Cc1ccccc1)(CCC)CC(=O)c1ccc(Cl)cc1 | ? | 25.9µM* | -71.4* | -13.1% | -25.3%
CN(c1ncnc2c1c(-c1ccccc1)cn2-c1cccc(Cl)c1)C1CCCCC1 | -16.2% | -28.9% | nt | nt | nt
O=C1CCC([N+](=O)[O-])C(c2ccccc2F)N1 (stereo not drawn) | -8.9% | -0.6% | -14.4 | 0.2% | -2.4%
Clc1ccc(-n2ncc3c(N4CCCCCC4)ncnc32)cc1 | ? | ? | -6.1 | 9.7% | 6.9%
COC(=O)[C@@]1(Cc2ccccc2)[C@H]2C(=O)N(Cc3ccccc3)C(=O)[C@H]2[C@H]2CN=C(SCC3CC3)N21 | ? | 23.1µM* | 41.2 | 3.5% | 7.2%
O=C(COC(=O)c1ccc(S(=O)(=O)N2CCOCC2)cc1)NCc1cccs1 | 9.0% | -7.7% | 1.0 | 2.1% | 6.6%
CCn1c(N2CCN(S(=O)(=O)c3ccc(F)cc3)CC2)nc2ccccc21 | ? | 14.6µM* | -58.9* | -14.4% | -15.4%
c1ccc(-c2ccc3[nH]ccc3c2)cc1 | ? | ? | -3.2 | 12.0% | 5.4%
CC1Cc2ccccc2N1C(=O)c1ccc(N2CCCCC2)c([N+](=O)[O-])c1 (stereo not drawn) | ? | ? | -7.0 | 6.4% | 3.2%
OCCN(CCO)c1nc(N2CCCCC2)c2nc(N(CCO)CCO)nc(N3CCCCC3)c2n1 | 4.55µM* | 14.6µM*! | -18.2 | ? | -26.1%
CCCCn1c(N)c(N(CC(C)C)C(=O)c2ccc(OCc3c(C)noc3C)cc2)c(=O)[nH]c1=O | 2.7% | 3.3% | 10.1 | 2.6% | 3.0%
O=C(NCc1ccc2c(c1)OCO2)c1cccc(S(=O)(=O)N2CCCC2)c1 | 5.5% | -25.2% | -2.3 | -0.3% | 3.3%
Cc1cc(C)c(OCC(=O)N(Cc2ccc(N(C)C)cc2)C2CCS(=O)(=O)C2)c(C)c1 (stereo not drawn) | -7.4% | 23.1µM* | -72.4* | -4.2% | 2.5%
Cc1nc2cc(NC(=O)[C@@H]3C[C@@H](Sc4ccccn4)CN3C3CCCCCC3)ccc2s1 | 15.5%[9.04 µM] | 1.0% | nt | nt | nt
C[C@H](CO)N1C[C@H](C)[C@@H](CN(C)S(=O)(=O)c2ccccc2)Oc2c(NC(=O)Nc3ccc(C(F)(F)F)cc3)cccc2C1=O | ? | 16.4µM* | ? | ? | ?
SMILES | DT40 TDP1 CPT | TDP1 cell noCPT | IL-1B inflam inh | HT1080NT lethal | HT1080 IDH1KD tx
COc1ccc(-c2nc3c(C)cc(Br)cn3c2Cc2ccccc2)cc1OC | 7.31µM* | 6.51µM* | -1.6 | ? | ?
CC(=O)N1c2ccc(S(=O)(=O)NCC3CCC(C(=O)Nc4cccc(C)c4C)CC3)cc2CC1C (stereo not drawn) | ? | 20.6µM* | nt | nt | nt
CSCCC(Nc1ncnc2ccc(Br)cc12)C(=O)O (stereo not drawn) | ? | -12.4% | 52.8 | 1.8% | -3.3%
CCN(CC)S(=O)(=O)c1ccc2c(c1)c(=O)c(C(=O)NCCc1ccc(OC)c(OC)c1)cn2C | 18.4µM* | ? | -11.8 | -4.2% | 8.7%
O=C(CSc1n[nH]c(-c2ccccn2)n1)Nc1ccccc1F | 4.11µM* | 2.91µM* | 54.3 | -0.4% | -14.0%
COc1cccc(NC(=O)C2CCN(S(=O)(=O)c3ccc4c(c3)CC(C)N4C(C)=O)CC2)c1 (stereo not drawn) | 14.6µM* | ? | 0.0 | 1.4% | -3.9%
Cc1nc2cc(NC(=O)[C@@H]3C[C@@H](Sc4ccccn4)CN3Cc3ccc4c(c3)OCCO4)ccc2s1 | 7.8%[9.04 µM] | -9.2% | nt | nt | nt
Cc1ccc(NC(=O)C2CCCN2S(=O)(=O)c2ccc3nc(-c4ccccc4)[nH]c3c2)cc1C (stereo not drawn) | ? | 23.1µM* | nt | nt | nt
Nc1ncnc(N)c1N=Nc1ccccc1 | 23.1µM* | 3.26µM* | -59.9* | ? | 11.6µM*
COc1ccc(NC(=O)C(c2ccncc2)n2c(=O)c(-c3ccccc3)nc3ccccc32)cc1 (stereo not drawn) | ? | ? | -56.1* | -23.0% | ?
CC(C)OC(=O)c1cc2c(=O)[nH]c(C(Cl)(Cl)Cl)nc2o1 | ? | -9.9% | 19.9 | -0.1% | -2.5%
CC1CCC(C(C)C)[C@H](OC(=O)c2ccccc2)C1 (stereo partly drawn) | 7.2% | 16.8% | nt | nt | nt
CC(CCc1ccco1)NC(=O)c1cc2c(-c3ccccc3F)nn(C)c2s1 (stereo not drawn) | ? | ? | -23.9 | -1.2% | -4.7%
CN(C(=O)COC(=O)/C=C/c1ccccc1)C1CCS(=O)(=O)C1 (stereo not drawn) | -2.5% | -13.0% | 0.0 | -18.2% | ?
Cc1ccc(Nc2ncnc3sccc23)c(C)c1 | -21.3% | ? | -15.2 | -6.5% | -12.3%
Cc1cccc(N2CCN(C(=O)Cc3c(C(=O)O)c(C)cn3C)CC2C)c1 (stereo not drawn) | -0.9% | 7.0% | nt | nt | nt
